Reference: PubChem BioAssay (NCI)
About 83,000 compounds went through this panel and 20% of them were active in at least one assay; those are over-represented in the sample as a whole.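 A percent growth of 40 corresponds to 60% growth inhibition; 0 means no net growth; -100 means all cells died. Active threshold: below 10.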 Values without a mark were called inactive. Active and inactive are the calls of the source.

Assays:
Assay in all cases: NCI-60 one-dose screen, 48 h (100 = growth as untreated, 0 = no growth, -100 = all killed)
Conditions in all cases: 10 µM unless noted
[1] = test system: SR leukemia
[2] = test system: RPMI-8226 leukemia
[3] = test system: OVCAR-8 ovarian
[4] = test system: OVCAR-5 ovarian
[5] = test system: OVCAR-4 ovarian
[6] = test system: SK-OV-3 ovarian
[7] = test system: IGROV1 ovarian
[8] = test system: OVCAR-3 ovarian
[9] = test system: HS 578T breast
[10] = test system: NCI/ADR-RES ovarian

SMILES | growth [1] | growth [2] | growth [3] | growth [4] | growth [5] | growth [6] | growth [7] | growth [8] | growth [9] | growth [10]
COc1cc(-c2ccc[nH]2)[nH]c1/C=C1\N=C(C)C(CC(=O)OCC(C)(C)C)=C1C | -54.2% (active) | -49.6% (active) | -60.8% (active) | -55.1% (active) | -91.5% (active) | -57.3% (active) | -43.4% (active) | -98% (active) | -24.8% (active) | -65.8% (active)
Cc1cc(NCCCNc2ccnc3cc(Cl)ccc23)nc(Nc2ccc(C(=O)N3CCCCC3)cc2)n1 | -31.8% (active) | -11.1% (active) | 25.4% | 71.6% | 39.5% | 96.8% | 46.3% | 18.8% | 85.3% | 75.6%
CS(=O)(=O)Nc1cc(-c2ccc3ncnc(Nc4ccc5c(cnn5Cc5ccccc5F)c4)c3c2)cnc1Cl | 35.4% | 5.17% (active) | 69.7% | 37.9% | 63.4% | 29.9% | -15.8% (active) | 13.1% | 7.95% (active) | 92.2%
CCCCCc1ccc(S(=O)(=O)Nc2cc(-c3csc(NC(C)=O)n3)ccc2N2CCN(C)CC2)cc1 | 14.1% | -28.7% (active) | 70.1% | 85.3% | 66% | 92.6% | 62.1% | 75.6% | 67.3% | 61.2%
COc1ccccc1/C=C/C(=O)Nc1ccc(F)cc1 | 95% | 85.4% | 100% | 108% | 86.8% | 81.5% | 83.2% | 104% | 104% | 101%
C#Cc1cccc(NC(=O)C2CCCCN2C(=O)CCl)c1 (stereo not given) | 2.64% [8.25 µM] (active) | -38.4% [8.25 µM] (active) | 2.11% [8.25 µM] (active) | -95% [8.25 µM] (active) | -66.9% [8.25 µM] (active) | 33.1% [8.25 µM] | -69.9% [8.25 µM] (active) | -66.3% [8.25 µM] (active) | -22.1% [8.25 µM] (active) | -5.37% [8.25 µM] (active)
O=C1/C(=C/c2c[nH]c(=O)[nH]c2=O)SC(=S)N1Cc1ccccc1 | 99.5% | 101% | 100% | 99% | 105% | 103% | 102% | 108% | 89% | 106%
ClCCn1cnc2c(SCc3ccccc3)ncnc21 | 43.6% | 50.9% | 41.8% | 101% | 81.8% | 62.5% | 133% | 73.4% | 62.8% | 57.1%
COc1ccc(/C=C(/C(=O)N2CCNCC2)c2cc(OC)c(OC)c(OC)c2)cc1O | 3.13% (active) | 9.6% (active) | 52.1% | 86.3% | 78.7% | 10.1% | 60.2% | 10.5% | 26.7% | 105%
CCOC(=O)/C(=C(/C)NCC(C)C)c1cc(O)c(O)c2c(C)cc(=O)[nH]c12 | 18.4% | 19.2% | 23.8% | 86.6% | 25.8% | 84.4% | 61% | 6.74% (active) | 79.5% | 17.2%
CCCCCCCCCCCCCCCCCCOc1ccccc1CC(=O)NCC[N+](C)(C)C | 21.3% | 17.9% | 41.7% | 14.6% | 46.7% | 84.9% | -49.7% (active) | 35% | 61.8% | 99.3%
CCOC(=O)CC[C@H](NC(=O)c1ccc(N(C)Cc2cnc3nc(N)nc(N)c3n2)c2ccccc12)C(=O)OCC | 31.8% | 23% | 23.9% | 55.6% | 91.1% | 50.7% | 24.5% | 45.4% | 58% | 39.3%
O=C(Nc1ncc(Cc2ccccc2)s1)c1sc2ccccc2c1Cl | 16% | 28% | 27.8% | 41.8% | 68.1% | 28.8% | 33.1% | -30.6% (active) | 13.5% | 16.1%
COc1ccc(/C=N/NC(=O)Cn2c(-c3ccc(S(C)(=O)=O)cc3)nc3ccccc32)cc1 | 100% | 105% | 111% | 99.7% | 117% | 117% | 91.4% | 103% | 92.4% | 104%
Clc1cccc(C2Cc3cnccc3-c3[nH]c4ccncc4c32)c1 (stereo not given) | 36.5% | 14.1% | 56.4% | 86.4% | 36.2% | 50.9% | 52.7% | 42.2% | 85% | 47.7%
Clc1ccc(-c2nc(C(Cl)Cl)nc3cc(-c4ccccc4)nn23)cc1 | 10.4% | 38.5% | 29.8% | 17% | -7.63% (active) | 18.6% | 54.8% | -10.2% (active) | -4.46% (active) | 19.7%
COc1ccc(-c2nc3c(c(-c4ccc(Cl)cc4)nn3-c3ccccc3)c(-c3ccccc3)c2C#N)cc1 | 114% | 106% | 100% | 103% | 116% | 122% | 111% | 111% | 114% | 108%
Cc1cc(=O)oc2cc(Oc3nc(Br)cn4c(Br)cnc34)ccc12 | 69.4% | 95.5% | 64.7% | 101% | 45.5% | 85.5% | 77.4% | 56.7% | 69.9% | 57.5%
C=C(c1ccc(C(=O)O)c(F)c1)c1cc2c(cc1C)C(C)(C)CCC2(C)C | 86.8% | 43.1% | 90.8% | 101% | 80.9% | 84.8% | 98% | 90.8% | 59.6% | 79.5%
O=C(/C=C/c1cccc(Oc2ccccc2)c1)c1ccc(Nc2nc(Nc3ccc(F)cc3)nc(Nc3ccc(Cl)cc3)n2)cc1 | -14.9% (active) | 25.4% | 104% | 99.5% | 97.9% | 120% | 94% | 104% | 109% | 96.8%
Cc1ccc2nc(-c3ccc(C(=O)N/N=C/c4ccc([N+](=O)[O-])cc4)cc3)[nH]c2c1 | 92% | 95.6% | 105% | 96.5% | 107% | 109% | 91.3% | 115% | 105% | 106%
C=C1C(=O)O[C@H]2[C@H]1CC/C(COC(=O)C(=O)c1c[nH]c3ccc(Cl)cc13)=C\CC[C@@]1(C)O[C@@H]21 | 1.13% (active) | -39.1% (active) | -30.3% (active) | -36.6% (active) | -89.3% (active) | 26.2% | -81% (active) | -95% (active) | -14.2% (active) | -20% (active)
C[N+]1=C(/C=C/c2ccccc2Cl)C(C)(C)c2ccccc21 | 18.2% | 66.9% | 90.8% | 100% | 96.1% | 94.3% | 90.6% | 78.3% | 102% | 101%
O=C(c1cccc(N2CCOCC2)n1)c1c[nH]c2ccccc12 | 95.7% | 96.6% | 89.9% | 105% | 82.3% | 164% | 70% | 91% | 89.2% | 97.2%
COc1ccc(-c2cc(C(=O)N3N=C(c4ccc(N)cc4)CC3c3ccc(Cl)cc3)c3cc(OC)ccc3n2)cc1 (stereo not given) | 20.9% | 20.9% | 56.4% | 76.1% | 53.9% | 89.7% | 39.6% | 42.7% | 87.3% | 14.8%
COc1cc(-c2ccc(-c3ccc(C(=N)N)cc3)s2)cc(OC)c1OC | 5.38% (active) | -22.6% (active) | 70.7% | 83% | 54% | 77.9% | 62.6% | 46% | 34.7% | 95.4%
